Consider one molecule from PubChem BioAssay (NCATS).

A number with no mark means an inactive call. Results filed as inconclusive are left out. Active and inactive are the calls of the source. Unless noted, calls follow the shape of the dose curve; as a rule, active = well fitted curve in the direction sought with a large enough effect; inconclusive = small, poorly fitted or top-dose-only effect, or another doubt; inactive = no such curve, though single readings can be large; an effect the other way counts as inactive or inconclusive.

The target in assay [1] is Cytochrome P450 1A2 (Homo sapiens) (UniProt P05177). Nature of the assay: p450-cyp1a2 (AID 410; calls by dose curve; also: potency is read from the fitted curve at half-maximal effect). In short, it runs like this: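 Inhibition was calculated relative to 57 uM furafylline (full inhibition). The reaction used human CYP1A2 at 20nM with Luciferin-ME at its Km, 100uM, driven by an NADPH-regenerating system for 60 min at room temperature.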
Sequence of Cytochrome P450 1A2 (Homo sapiens) (P05177 whole entry, looked up): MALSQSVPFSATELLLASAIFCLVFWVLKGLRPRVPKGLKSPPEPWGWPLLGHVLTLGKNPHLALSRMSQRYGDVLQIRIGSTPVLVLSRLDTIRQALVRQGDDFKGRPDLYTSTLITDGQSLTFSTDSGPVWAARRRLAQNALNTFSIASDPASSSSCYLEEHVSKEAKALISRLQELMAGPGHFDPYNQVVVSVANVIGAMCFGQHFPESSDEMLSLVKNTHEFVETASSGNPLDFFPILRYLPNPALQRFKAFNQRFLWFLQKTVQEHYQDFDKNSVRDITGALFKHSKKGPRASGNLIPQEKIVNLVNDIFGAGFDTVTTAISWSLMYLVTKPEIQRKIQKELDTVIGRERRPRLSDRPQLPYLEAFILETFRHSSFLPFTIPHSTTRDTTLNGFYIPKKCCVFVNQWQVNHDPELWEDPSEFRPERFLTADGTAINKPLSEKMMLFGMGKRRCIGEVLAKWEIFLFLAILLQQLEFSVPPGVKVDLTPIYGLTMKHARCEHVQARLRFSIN
Assay [2] concerns the target 3',5'-cyclic-AMP phosphodiesterase 4B (Homo sapiens) (UniProt Q07343). Nature of the assay: qHTS Assay for Inhibitors of PDE-IV (AID 607; active = well fitted activation curve with a large enough effect in the main read-out, with a control signal flat, not every such curve was filed as active). The essentials:
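ACTOne HEK293 cells carry a modified cAMP-gated CNG channel and express endogenous PDE4; plated 1000 cells/well, compounds up to 22.9 uM final. Membrane-potential dye fluorescence (ex 535/em 590) was read; parental cells received 10 uM forskolin + 100 uM RO 20-1724.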
For orientation: qHTS replaces the single test concentration by a dilution series.

Assay [3] has as its target Cytochrome P450 3A4 (Homo sapiens) (UniProt P08684). Description: qHTS Assay for Activators of Cytochrome P450 3A4 (AID 885). Also: nearly all actives have a fitted effect of over 65% in size. In short, it runs like this: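 20nM CYP3A4 + 25uM Luciferin-PPXE (=KM), 200mM KPO4; cpd 10 min RT; NADPH regen, 60 min RT; stop w/ detection buffer, 20 min; luminescence. Normalized to 57 uM ketoconazole.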
Assay [4] concerns the target Cytochrome P450 2C19 (Homo sapiens) (UniProt P33261). Nature of the assay: qHTS Assay for Inhibitors and Substrates of Cytochrome P450 2C19 (AID 899). Also: potency is read from the fitted curve at half-maximal effect; nearly all actives have a fitted effect of over 60% in size. The essentials: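 Luminescent read-out of luciferin formed from Luciferin-H EGE (10uM, equal to KM). Enzyme 5nM in 50mM KPO4; compound added, 10 min at 37C, then NADPH regenerating system for 60 min at 37C. Full inhibition defined by 57uM ketoconazole.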

Sequence of 3',5'-cyclic-AMP phosphodiesterase 4B (Homo sapiens) (Q07343 whole entry, looked up): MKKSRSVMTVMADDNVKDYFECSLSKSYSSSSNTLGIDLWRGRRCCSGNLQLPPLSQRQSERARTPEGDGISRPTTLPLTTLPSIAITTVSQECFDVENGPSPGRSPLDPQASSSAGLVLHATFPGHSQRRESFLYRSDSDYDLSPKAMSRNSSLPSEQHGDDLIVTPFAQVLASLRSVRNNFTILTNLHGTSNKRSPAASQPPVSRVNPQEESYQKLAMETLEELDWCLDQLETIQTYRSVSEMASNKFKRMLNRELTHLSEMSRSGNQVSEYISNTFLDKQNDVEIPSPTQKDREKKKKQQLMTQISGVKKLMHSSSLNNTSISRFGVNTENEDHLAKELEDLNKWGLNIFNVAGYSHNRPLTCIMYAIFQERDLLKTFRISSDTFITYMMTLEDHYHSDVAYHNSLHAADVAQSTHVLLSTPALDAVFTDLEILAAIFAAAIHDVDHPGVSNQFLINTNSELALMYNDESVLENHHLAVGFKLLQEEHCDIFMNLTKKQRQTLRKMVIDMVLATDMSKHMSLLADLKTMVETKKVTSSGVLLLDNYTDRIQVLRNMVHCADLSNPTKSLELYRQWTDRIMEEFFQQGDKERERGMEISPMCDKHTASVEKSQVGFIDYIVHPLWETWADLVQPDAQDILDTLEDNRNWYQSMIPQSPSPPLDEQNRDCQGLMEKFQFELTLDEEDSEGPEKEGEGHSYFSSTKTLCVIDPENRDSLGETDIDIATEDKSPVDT
Sequence of Cytochrome P450 3A4 (Homo sapiens) (P08684 whole entry, looked up): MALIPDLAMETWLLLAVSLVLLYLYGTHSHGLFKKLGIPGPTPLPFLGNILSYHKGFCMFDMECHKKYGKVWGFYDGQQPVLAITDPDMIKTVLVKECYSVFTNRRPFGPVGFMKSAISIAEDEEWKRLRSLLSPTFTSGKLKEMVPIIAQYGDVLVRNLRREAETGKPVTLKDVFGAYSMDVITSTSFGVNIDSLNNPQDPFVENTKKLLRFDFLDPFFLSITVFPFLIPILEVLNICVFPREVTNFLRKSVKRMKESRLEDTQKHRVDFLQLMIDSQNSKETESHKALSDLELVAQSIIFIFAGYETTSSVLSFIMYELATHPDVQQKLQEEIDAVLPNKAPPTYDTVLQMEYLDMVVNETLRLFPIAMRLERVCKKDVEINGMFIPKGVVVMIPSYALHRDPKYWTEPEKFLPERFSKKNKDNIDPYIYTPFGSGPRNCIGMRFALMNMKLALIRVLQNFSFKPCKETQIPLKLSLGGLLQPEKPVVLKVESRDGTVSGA
Sequence of Cytochrome P450 2C19 (Homo sapiens) (P33261 whole entry, looked up): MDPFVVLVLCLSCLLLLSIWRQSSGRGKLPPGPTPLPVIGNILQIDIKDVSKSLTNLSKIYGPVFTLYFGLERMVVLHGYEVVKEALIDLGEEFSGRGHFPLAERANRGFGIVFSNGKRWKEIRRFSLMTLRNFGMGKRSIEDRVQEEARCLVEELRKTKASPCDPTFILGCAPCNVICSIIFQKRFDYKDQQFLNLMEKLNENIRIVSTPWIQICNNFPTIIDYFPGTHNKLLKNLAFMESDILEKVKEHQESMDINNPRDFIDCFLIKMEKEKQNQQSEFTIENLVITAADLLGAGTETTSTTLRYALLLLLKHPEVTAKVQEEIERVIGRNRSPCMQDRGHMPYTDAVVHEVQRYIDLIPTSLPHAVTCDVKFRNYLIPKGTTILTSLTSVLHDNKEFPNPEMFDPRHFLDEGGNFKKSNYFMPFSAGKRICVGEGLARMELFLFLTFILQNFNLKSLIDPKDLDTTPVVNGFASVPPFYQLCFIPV

In the case of `CCC/C=C(\CCC)C(NS(=O)(=O)c1ccc(C(F)(F)F)cc1)c1ccccc1` (centres undefined), the Potency in assay [1] is 7.94 µM (active); in assay [4], 0.398 µM (active). Further, the Potency result in assay [2] and in assay [3] was “inactive” each time.
